Source: PubChem BioAssay (EPA / NIEHS)
Inconclusive results are not listed. The source made the active and inactive calls. How the source made its calls, unless noted: active means hit-call score of the fitted dose curve at least 0.9, where 1 is the maximum; inactive means score below 0.9.

Legend:
[1] = biological target: Cellular tumor antigen p53 (Homo sapiens) (UniProt P04637); assay: TOX21_p53_BLA_p2_ratio: Tox21 HCT-116 p53 Agonism Beta-lactamase Assay, Ratio, Phase 2 (AID 2283592; active means hit-call score of the fitted dose curve at least 0.9, where 1 is the maximum)
Cellular tumor antigen p53 (Homo sapiens), sequence (P04637 whole entry, looked up): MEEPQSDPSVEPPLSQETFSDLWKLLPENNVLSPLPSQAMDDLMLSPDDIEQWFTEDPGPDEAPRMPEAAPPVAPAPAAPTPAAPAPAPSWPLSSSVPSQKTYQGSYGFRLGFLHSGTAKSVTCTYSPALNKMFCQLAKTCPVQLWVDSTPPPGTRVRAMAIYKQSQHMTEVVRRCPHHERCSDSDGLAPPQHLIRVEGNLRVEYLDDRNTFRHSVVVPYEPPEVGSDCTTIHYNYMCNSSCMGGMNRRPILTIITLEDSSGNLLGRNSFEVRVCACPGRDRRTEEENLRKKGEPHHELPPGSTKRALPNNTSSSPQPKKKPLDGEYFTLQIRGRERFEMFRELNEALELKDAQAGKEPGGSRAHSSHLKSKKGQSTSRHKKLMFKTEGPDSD
Summary of the method: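 HCT116 p53-bla; 4000 cells/well; 5 h pre-incubation; cpd in DMSO, 217-fold dilution; 16 h 37C/5% CO2; CCF4-AM 2 h RT; Ex 405, Em 460/530 ratio; DMSO = baseline; positive fitting direction.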

[2] = TOX21_p53_BLA_p3_viability: Viability Assessment in the Tox21 HCT-116 p53 Agonism Beta-lactamase Assay, Phase 3 (AID 2283593; active means hit-call score of the fitted dose curve at least 0.9, where 1 is the maximum;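 further: cells exposed to compound for 16 h before reading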)
Summary of the method: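 HCT-116 cells (4000/well) rested 5 h at 37C, then got DMSO compounds by pin tool (217-fold dilution) for 16 h at 37C, 5% CO2. After the bla read, CellTiter-Glo was added and luminescence read at 30 min, room temperature.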

[3] = biological target: Cellular tumor antigen p53 (Homo sapiens) (UniProt P04637); assay: TOX21_p53_BLA_p3_ratio: Tox21 HCT-116 p53 Agonism Beta-lactamase Assay, Ratio, Phase 3 (AID 2283596; active means hit-call score of the fitted dose curve at least 0.9, where 1 is the maximum)
Summary of the method: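 HCT116 p53-bla cells (4000/well) given compound in DMSO (217-fold dilution) after 5 h, incubated 16 h at 37C. CCF4-AM substrate 2 h at room temperature; 460/530 nm emission ratio, gain fitted against DMSO.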

[4] = TOX21_p53_BLA_p4_viability: Viability Assessment in the Tox21 HCT-116 p53 Agonism Beta-lactamase Assay, Phase 4 (AID 2283597; active means hit-call score of the fitted dose curve at least 0.9, where 1 is the maximum;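 further: hits lower the luminescence signal meaning cytotoxicity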)
Summary of the method: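 Cells plated, 5 h pre-incubation; DMSO compounds pinned (217-fold dilution); 16 h, 37C/5% CO2; CCF4-AM 2 h RT; CellTiter-Glo 30 min RT; luminescence read.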

[5] = biological target: Cellular tumor antigen p53 (Homo sapiens) (UniProt P04637); assay: TOX21_p53_BLA_p5_ratio: Tox21 HCT-116 p53 Agonism Beta-lactamase Assay, Ratio, Phase 5 (AID 2283599; active means hit-call score of the fitted dose curve at least 0.9, where 1 is the maximum)
Summary of the method: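 HCT-116 cells carrying a p53-inducible beta-lactamase reporter were seeded at 4000 cells/well and dosed after 5 h with compound in DMSO (217-fold dilution). After 16 h at 37C, CCF4-AM substrate was added for 2 h, and the 460/530 nm emission ratio was scored as gain-of-signal versus DMSO.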

[6] = biological target: Cellular tumor antigen p53 (Homo sapiens) (UniProt P04637); assay: TOX21_p53_BLA_p4_ratio: Tox21 HCT-116 p53 Agonism Beta-lactamase Assay, Ratio, Phase 4 (AID 2283601; active means hit-call score of the fitted dose curve at least 0.9, where 1 is the maximum)
Summary of the method: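 HCT116 cells carrying an inducible beta-lactamase reporter were plated at 4000 cells/well, rested 5 h, then exposed to compounds in DMSO (217-fold dilution) for 16 h at 37C. CCF4-AM substrate was loaded 2 h at room temperature; 460/530 nm emission ratio scored gain-of-signal versus DMSO.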

[7] = CCTE_Shafer_MEA_acute_spike_number: CCTE's Neural Acute Assay for Total Number of Spikes, Shafer Lab (AID 2284008)
Summary of the method: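 Read-out is the total spike count over 40 min, expressed as percent change from each well's own pre-treatment baseline and fitted in the loss direction against DMSO. Rat cortical neurons were exposed at 0.03-40 uM on DIV 13 or 15.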

[8] = CCTE_Shafer_MEA_acute_burst_number: CCTE's Neural Acute Assay for Single-Electrode Bursts, Shafer Lab (AID 2284013)
Summary of the method: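 Rat cortical cultures, DIV 13/15; 40 min baseline, then 40 min with compound 0.03-40 uM, 37 C. Spikes: 300-5000 Hz band-pass, threshold 8x rms noise. Readout = % change in single-electrode bursts vs baseline, loss-of-signal fit.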

[9] = CCTE_Shafer_MEA_acute_burst_duration_mean: CCTE's Neural Acute Assay for Mean Burst Duration, Shafer Lab (AID 2284014);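 further: hits are decreases in mean burst duration relative to DMSO controls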
Summary of the method: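 Primary rat cortical neurons on 16-electrode MEA wells, treated on DIV 13 or 15 with compound (0.03-40 uM; ≥3 wells each). 40-min baseline and 40-min exposure recordings at 37 C; percent change in mean burst duration per well versus DMSO.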

[10] = CCTE_Shafer_MEA_acute_per_burst_spike_number_mean: CCTE's Neural Acute Assay for Average Number of Spikes Per Burst, Shafer Lab (AID 2284015);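 further: hits are decreases in mean spikes per burst versus baseline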
Summary of the method: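 Rat primary cortical neurons on 48-well MEAs (DIV 13 or 15) were treated with 0.03-40 uM compound at 37 C. Mean spikes per burst over 40 min were recorded before and after exposure and expressed as percent change from baseline, relative to DMSO.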

[11] = CCTE_Shafer_MEA_acute_interburst_interval_mean: CCTE's Neural Acute Assay for Mean Interburst Interval, Shafer Lab (AID 2284016);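 further: percent change of mean interburst interval versus each well's own pre-dose baseline; curves fitted for decrease in interburst interval relative to DMSO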
Summary of the method: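 Rat primary cortical neurons on 48-well MEAs at DIV 13 or 15 were exposed acutely to 0.03-40 uM. Spikes detected at 8x rms noise, 37 C. Mean interburst interval from 40 min recordings expressed as percent change from 40 min pre-treatment baseline.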

[12] = CCTE_Shafer_MEA_acute_burst_percentage_mean: CCTE's Neural Acute Assay for Percentage of Spikes in a Burst, Shafer Lab (AID 2284017);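 further: curve fitted for loss of signal so potency reflects decreased burst percentage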
Summary of the method: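 Primary rat cortical neurons on 48-well MEA plates, treated on DIV 13 or 15 at 0.03-40 uM. Spikes detected at 8x rms noise at 37C; percent change from 40-min baseline to 40-min post-dose recording, fitted versus DMSO.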

[13] = CCTE_Shafer_MEA_acute_burst_percentage_std: CCTE's Neural Acute Assay for Standard Deviation of Burst Percentage, Shafer Lab (AID 2284018);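 further: fitted in the negative direction so actives lower burst percentage SD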
Summary of the method: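 Primary rat cortical neurons on 16-electrode MEA wells were recorded 40 min at baseline (DIV 13 or 15), then 40 min after compound (0.03-40 uM), at 37 C. Well value is SD across electrodes of spikes-in-bursts/total spikes; endpoint is percent change, DMSO-referenced.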

[14] = CCTE_Shafer_MEA_acute_per_network_burst_spike_number_mean: CCTE's Neural Acute Assay for Average Number of Spikes in a Network Burst, Shafer Lab (AID 2284019)
Summary of the method: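 Primary rat cortical neurons on 16-electrode MEA wells, DIV 13 or 15, 37 C; 40-min baseline then 40-min recording with compound (0.03-40 uM). Spikes per network burst (total spikes/number of bursts) expressed as percent change from baseline, DMSO reference.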

[15] = CCTE_Shafer_MEA_acute_per_network_burst_spike_number_std: CCTE's Neural Acute Assay for Standard Deviation of Number of Spikes in a Network Burst, Shafer Lab (AID 2284020);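 further: fitted for decrease in spike-number SD versus DMSO so actives lower it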
Summary of the method: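 Primary rat cortical neurons on 48-well MEAs (16 electrodes/well) recorded at DIV 13 or 15: 40-min baseline, then 40 min with compound (0.03-40 uM), 37 C. Value is percent change in SD of spikes per network burst, relative to DMSO.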

[16] = CCTE_Shafer_MEA_acute_per_network_burst_electrodes_number_mean: CCTE's Neural Acute Assay for Mean Number of Electrodes in a Network Burst, Shafer Lab (AID 2284021);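 further: curves fitted for decreases only so hits reduce electrodes per burst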
Summary of the method: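 Primary rat cortical networks, mwMEA, 37 C. 20 min stabilization, 40 min baseline, compound 0.03-40 uM, 40 min re-record. Wells need >=10 active electrodes; percent change per well, negative fitting direction.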

[17] = CCTE_Shafer_MEA_acute_network_burst_percentage: CCTE's Neural Acute Assay for Percentage of Network Bursts, Shafer Lab (AID 2284022);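 further: curves fitted for loss so actives lower network burst percentage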
Summary of the method: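 Readout is the fraction of spikes falling in network bursts, expressed as per-well percent change from a 40-min pre-exposure baseline. Primary rat cortical neurons on MEA were exposed to 0.03-40 uM compound on DIV 13 or 15 and recorded for 40 min at 37 C.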

[18] = CCTE_Shafer_MEA_acute_cross_correlation_area: CCTE's Neural Acute Assay for Area of Cross Correlation, Shafer Lab (AID 2284024);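 further: area under pooled inter-electrode spike cross-correlation near zero lag as percent change from own baseline; curves fitted for loss of cross-correlation area so actives lower synchrony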
Summary of the method: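 Plates equilibrated 20 min at 37 C, then 40 min baseline was recorded, compound was added (0.03-40 uM), and a further 40 min was recorded. Wells needed ≥10 active electrodes (≥5 spikes/min) on exposure day.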

[19] = CCTE_Shafer_MEA_acute_cross_correlation_HWHM: CCTE's Neural Acute Assay for Cross Correlation at Half Width at Half Maximum, Shafer Lab (AID 2284026);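 further: percent change per well from pre-dose baseline in spike cross-correlogram half width; hits are a decrease in cross-correlogram half width relative to DMSO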
Summary of the method: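 Rat cortical neuron cultures on microelectrode arrays were equilibrated 20 min at 37 C, recorded 40 min at baseline, then 40 min after compound addition (0.03-40 uM, ≥3 wells). Spikes were detected at 8x rms noise after 300-5000 Hz band-pass filtering.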

[20] = CCTE_Shafer_MEA_acute_synchrony_index: CCTE's Neural Acute Assay for Synchrony, Shafer Lab (AID 2284027);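 further: network synchrony index of spontaneous spiking in primary rat cortical neurons on MEAs; fitted for loss of signal so actives lower synchrony relative to DMSO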
Summary of the method: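 Primary rat cortical neurons on 48-well MEAs, dosed at 0.03–40 uM on DIV 13 or 15. Spikes are recorded for 40 min at 37C before and after exposure, and synchrony index (0–1) is expressed as percent change from baseline per well.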

[21] = CCTE_Shafer_MEA_dev_firing_rate_mean: CCTE's Neural Network Formation Assay for Mean Firing Rate, Shafer Lab (AID 2284031)
Summary of the method: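 Primary rat cortical neurons on 48-well MEA plates, exposed from plating day 0 with dosing renewed on DIV 5 and 9. Mean well firing rate over active electrodes, recorded days 5, 7, 9, 12, summarised as trapezoidal AUC.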

[22] = CCTE_Shafer_MEA_dev_per_burst_spike_percent: CCTE's Neural Network Formation Assay for Percent of Spikes in a Burst, Shafer Lab (AID 2284032);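 further: fitted as a decrease in burst spike percentage below DMSO baseline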
Summary of the method: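 Rat primary cortical neurons on 16-electrode MEA wells, dosed from plating day 0 for 12 days with renewal on DIV 5 and 9; spikes-in-bursts percentage averaged over bursting electrodes, collapsed as AUC across days 5, 7, 9, 12; loss direction versus DMSO.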

[23] = CCTE_Shafer_MEA_dev_active_electrodes_number: CCTE's Neural Network Formation Assay for Number of Active Electrodes, Shafer Lab (AID 2284040; active means hit-call score of the fitted dose curve at least 0.9, where 1 is the maximum;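 further: potency for loss of active electrodes versus DMSO so lower counts are hits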)
Summary of the method: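 Primary rat cortical neurons on 16-electrode MEA wells, exposed from day 0 through day 12 with compound renewed at DIV 5 and 9 feeds. Active electrodes (mean firing ≥5 spikes/min) counted at DIV 5, 7, 9, 12; trapezoidal AUC across days, loss-of-signal versus DMSO.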

[24] = CCTE_Shafer_MEA_dev_burst_rate: CCTE's Neural Network Formation Assay for Burst Rate, Shafer Lab (AID 2284042)
Summary of the method: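 Primary rat cortical neurons on PEI-coated 48-well MEA plates (laminin added with cells at plating) (16 electrodes/well), exposed from plating to day 12, dosing renewed at DIV 5 and 9. Burst rate averaged over active electrodes, recorded DIV 5, 7, 9, 12, summarized as AUC; loss versus DMSO.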

[25] = CCTE_Shafer_MEA_dev_bursting_electrodes_number: CCTE's Neural Network Formation Assay for Number of Bursting Electrodes, Shafer Lab (AID 2284043; active means hit-call score of the fitted dose curve at least 0.9, where 1 is the maximum;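 further: potency is for loss of bursting electrodes relative to DMSO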)
Summary of the method: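 Primary rat cortical neurons were cultured on PEI-coated 48-well MEA plates (16 electrodes/well) and exposed from plating through day 12, with compound renewed at feeds on DIV 5 and 9. Electrodes bursting ≥1 per 2 min were counted on DIV 5, 7, 9, 12; trapezoidal AUC taken.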

[26] = CCTE_Shafer_MEA_dev_per_burst_interspike_interval: CCTE's Neural Network Formation Assay for Burst Interspike Interval, Shafer Lab (AID 2284044);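 further: mean spike spacing inside bursts as AUC over recordings on days 5 7 9 12; potency for a decrease of within-burst interspike interval below DMSO level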
Summary of the method: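 Neurons from rat cortex plated onto PEI-coated MEA wells with laminin […] at 1.5 x 10^5 cells/well, then treated from day 0. Media and compound fully replaced on DIV 5 and 9. Extracellular spontaneous firing recorded four times; interspike interval per burst summarised as AUC.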

Measured: AC50

CC1(C)[C@H](C=C(Cl)Cl)[C@@H]1C(=O)O[C@@H](C#N)c1cccc(Oc2ccccc2)c1
active: [10] 2610 nM | [11] 1120 nM | [12] 2240 nM | [15] 682 nM | [16] 1230 nM | [17] 2980 nM | [18] 170 nM | [19] 15000 nM | [20] 1390 nM | [22] 8960 nM | [23] 15000 nM | [25] 8640 nM | [26] 4060 nM
inactive: [1] | [2] | [3] | [4] | [5] | [6] | [7] | [8] | [9] | [13] | [14] | [21] | [24]
